# Compound activity: PubChem, several laboratories
# FAS-TE inh = blocks the thioesterase domain of human fatty acid synthase | recombinant FAS-TE, OMFH fluorogenic substrate, fluorescence endpoint | inhibition, % at 15 µM | 0.67% of 360,000 active | AID 602261;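 active means compounds whose normalised, plate-corrected inhibition of enzyme fluorescence in the single-dose primary screen is 50% or more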;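 further: 0% = DMSO with enzyme and 100% = substrate without enzyme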
# PLCg1 inh = inhibitors of human phospholipase C gamma1; P19174; purified PLC-gamma1, fluorogenic substrate, fluorescence; inhibition, % at 12.2 µM; 0.84% of 370,000 active; AID 720700; in the data active means inhibition above about 9.5%
# H9c2 protect = myocardial damage modulation in H9c2 cells; 0.63% of 360,000 active; H9c2 cardiomyocytes, H2O2 injury protection, ATPLite, 2 h; protection from H2O2 cell death, % at 20 µM;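 active means compounds giving at least 50% protection of heart cells from peroxide-induced death in the single-dose screen, raw or plate-pattern-corrected value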;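 further: 0% = DMSO wells with peroxide and 100% = DMSO wells without peroxide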
# PLCb3 inh = blocks human PLC-beta3 enzyme activity. inhibition, % at 12.2 µM. Purified PLC-beta3, fluorogenic substrate, fluorescence. AID 720704. 0.18% of 370,000 active;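 further: 0% = median of compound wells on plate and 100% = full blocker control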
# PLCgamma1 ctr = PLC-gamma1 inhibition, counter-screen for PLC-beta3 hits | shares compounds with PLCg1 inh | purified PLC-gamma1, fluorogenic substrate, fluorescence | inhibition, % at 12.3 µM | 3.1% of 3,300 active; in the data active means inhibition above about 9.5%
# PLCbeta3 conf = confirmation of human PLC-beta3 inhibitors. shares compounds with PLCg1 inh. purified PLC-beta3, fluorogenic substrate fluorescence. inhibition, % at 12.3 µM. 1% of 3,300 active
# The depositor's hits bear a star; nt = no result given. Sampled rows, rich in hits. Any-hit rate of the full collection: about 2.2%. Unless noted, no stated cut-off is given here; in the data, active means inhibition above about 11%; inactive means the rest.
SMILES,FAS-TE inh,PLCg1 inh,H9c2 protect,PLCb3 inh,PLCgamma1 ctr,PLCbeta3 conf
COc1ccc(CNC(=O)C(c2ccco2)N(Cc2cccs2)C(=O)Cc2cccs2)cc1 (stereo unspecified),19.4,-0.4,34.7,0.4,nt,nt
O=C(O)CCCN1C(=O)C2C3CCC(C3)C2C1=O (stereo unspecified),-4.0,11.6*,0.3,6.7,-3.1,1.0
CCN(C[C@H]1N[C@@](Cc2ccccc2)(C(=O)OC)[C@H]2C(=O)N(Cc3ccccc3)C(=O)[C@@H]12)C(=O)Nc1ccc(F)cc1,25.4,8.4,5.3,3.5,nt,nt
CC(=O)Nc1ccc(C2=NN(Cc3nnc(-c4ccccc4)o3)C(=O)SC2)cc1,-4.7,10.8*,5.3,9.1,-3.5,-2.7
CCCCOc1nc(N2CCOCC2)nc(C)c1[N+](=O)[O-],15.7,2.9,-1.0,-2.4,nt,nt
Cc1ccc(NC(=O)CN(C)C(=O)c2ccc(S(=O)(=O)N(C)c3ccccc3)cc2)cc1,5.5,10.7*,-3.3,-2.3,-2.4,0.1
Nc1ncnc2c1ncn2C1OC(COP(=O)(O)O)C(O)C1O (stereo unspecified),0.5,40.8*,22.7,1.4,55.0*,1.1
COc1cc(NC(=O)c2cc(-c3ccccc3)nc3c2cnn3C(C)C)cc(OC)c1OC,42.9,nt,5.9,nt,nt,nt
CC(C)N1CCN(c2ccc(OC[C@H]3CO[C@](Cn4cncn4)(c4ccc(Cl)cc4Cl)O3)cc2)CC1,1.2,-0.7,-15.0,2.1,nt,nt
CCOC(=O)c1cnc(-n2nc(C)cc2C)nc1NCCO,-4.8,-7.9,-2.7,-9.8,nt,nt
COC(=O)c1ccc(CNC(=O)C2CCC(=O)N(CCc3ccccc3)C2)cc1 (stereo unspecified),-7.7,-0.7,2.9,-8.3,nt,nt
COc1ccc(C(=O)NCC(=O)OCC(=O)c2ccc(Cl)cc2)cc1OC,-1.2,-0.7,2.1,-6.3,nt,nt
CCOC(=O)N1CCN(C(=O)CN(c2cccc(C)c2)S(=O)(=O)c2ccc(C)cc2)CC1,-22.0,19.6*,4.2,2.3,-15.3,-1.3
CN(C)Cc1c(C(C)(C)O)[nH]c2cc(C(F)(F)F)ccc12,nt,-3.1,nt,-3.3,nt,nt
Cn1c(=O)c2c(nc(-n3ccnc3)n2Cc2ccccc2)n(C)c1=O,0.6,10.2*,-7.4,2.0,-1.1,0.2
CC(=O)c1c(C)nn(C(=O)N2CCOCC2)c1C,-5.8,7.8,0.4,14.6*,-7.5,-3.7
CC(=O)O[C@H]1[C@H](OC(C)=O)C[C@]2(OC(C)=O)C[C@H]1OC2=O,nt,6.6,nt,-1.5,nt,nt
O=S(=O)(NCCOCCNS(=O)(=O)c1ccccc1)c1ccccc1,-6.7,11.0*,8.5,4.9,6.3,-1.5
COCCN(Cc1ccccc1)C(=S)Nc1ccc(Cl)cc1,17.4,12.7*,-18.9,-6.0,-1.4,-2.6
COc1ccc(CCCC(=O)NCCc2ccccc2)c(C)c1,2.9,2.7,5.3,-3.2,nt,nt
O=S(=O)(CS(=O)(=O)c1ccc(Br)cc1)c1ccc(Br)cc1,nt,27.0*,nt,0.5,21.4*,1.3
Cc1ccccc1-n1ccnc1SCC(=O)O,-8.5,8.0,9.8,12.3*,-4.2,-4.6
Cc1ccc(-c2nnc(SCC(=O)NC3CCCC3)n2C)cc1,-3.9,10.8*,0.2,-10.1,-9.3,-2.2
CCOc1cccc(CN2CCCC(CCC(=O)NCc3ccccc3F)C2)c1O (stereo unspecified),-3.0,11.3*,-2.2,11.4*,-6.3,-0.3
O=[N+]([O-])c1cc(C(F)(F)F)ccc1NCCCCNS(=O)(=O)c1ccc(Cl)cc1,36.1,4.9,-27.2,11.1*,9.3,4.8
SMILES,FAS-TE inh,PLCg1 inh,H9c2 protect,PLCb3 inh,PLCgamma1 ctr,PLCbeta3 conf
O=C(Nc1nc(-c2ccccn2)cs1)c1ccc([N+](=O)[O-])o1,12.3,-0.6,39.6,-14.2,nt,nt
C=CCOc1cccn2c(N(C=O)Cc3ccccc3)c(CC)nc12,-0.5,-5.8,-12.5,-7.7,nt,nt
S=C1NNC2(NN1)C1CC3CC(C1)CC2C3,-3.3,6.4,18.4,3.6,nt,nt
Cc1ccccc1COC(=O)c1cc([N+](=O)[O-])ccc1N1CCOCC1,36.0,-23.4,1.6,4.5,nt,nt
CN(CC(=O)Nc1ccccc1Cl)C(=O)CSc1nncs1,-5.8,10.4*,1.7,-0.5,-1.1,0.4
O=C(COc1ccc(S(=O)(=O)N2CCOCC2)cc1)NC1CCCC1,-6.8,5.8,2.2,0.5,nt,nt
Cc1cccc(NC(=O)c2nc[nH]c2C(=O)NCCCCCNC(=O)OC(C)(C)C)c1,9.8,-1.1,41.5,3.2,nt,nt
O=C(NC(=S)Nc1ccc([N+](=O)[O-])cc1)c1ccco1,-4.2,13.0*,-0.7,5.3,-2.7,0.2
CCCCc1nc2ccccc2c(=O)n1NC(=O)c1c(O)c2c(n(CC(C)C)c1=O)CCCC2,27.1,12.5*,-4.8,-0.5,-2.9,-2.9
COc1cc2c(cc1OC)C(c1ccc(O)cc1)NCC2 (stereo unspecified),-3.9,-9.8,1.5,-26.5,nt,nt
COc1ccccc1NS(=O)(=O)c1cc(NC(=O)CCNC(C)=O)ccc1C,-2.8,0.8,12.0,-5.5,nt,nt
CC1CN(C(=O)COC(=O)/C=C/c2ccccc2)CC(C)O1 (stereo unspecified),-9.3,2.3,0.4,-5.5,nt,nt
CC1=NN(c2ccc(C)c(C)c2)C(=O)C1C(c1cccc(O)c1)C1C(=O)N(c2ccc(C)c(C)c2)N=C1C (stereo unspecified),13.4,16.1*,-4.0,5.4,-0.2,-1.2
CCC(Oc1ccccc1)C(=O)Nc1cc(C)on1 (stereo unspecified),-2.5,0.5,6.5,-0.3,nt,nt
COc1ccc(CC(=O)OCC(=O)NC2CC2)cc1,-6.2,0.8,0.6,0.8,nt,nt
CCN(CC)C(=O)[C@H]1C[C@H](CC(=O)NCCN2CCOCC2)C(=O)N2CCc3c([nH]c4ccc(Cl)cc34)[C@]12C,-5.9,0.6,-1.9,-0.4,nt,nt
CC(C)Oc1ccc(C(=O)Nc2ccc([N+](=O)[O-])cc2)cc1,-2.5,10.0*,-11.0,0.2,-3.2,-1.4
COc1ccc(CNC(=O)C2CCC(CNS(=O)(=O)c3ccc(C)cc3)CC2)cc1 (stereo unspecified),2.2,10.2*,-2.8,1.6,-5.1,-2.0
COC(=O)c1c(NC(=O)c2cccc(N3C(=O)CCC3=O)c2)sc2c1CCN(C(C)=O)C2,-0.4,-63.9,19.1,-88.0,nt,nt
O=C(COC(=O)c1cc(-c2cccs2)nn1-c1ccccc1)Nc1cccc([N+](=O)[O-])c1,35.9,1.4,-3.9,-2.3,nt,nt
CC(C)(C)OC(=O)CNC(=O)c1[nH]cnc1C(=O)Nc1ccc(CNC(=O)OC(C)(C)C)cc1,22.0,7.4,86.6*,12.6*,-0.8,-2.1
Cc1ccc(C)c(C(=O)COC(=O)c2cc([N+](=O)[O-])ccc2N2CCOCC2)c1,45.7,1.1,-0.4,-8.3,nt,nt
CC(=NN1CCN(Cc2ccccc2Cl)CC1)c1ccc(O)cc1,nt,15.8*,nt,10.1,-3.3,-3.7
CCOC(=O)NCc1ccc(CNC(=O)OCC)cc1,-7.6,-1.1,2.6,2.9,nt,nt
Cn1c(SCC(=O)NCC2CCCO2)nnc1-c1ccc(S(=O)(=O)N2CCCC2)cc1 (stereo unspecified),-8.4,9.8*,8.5,-1.4,-8.5,-3.5
